Experimental data from PubChem BioAssay AID1347165 (National Center for Advancing Translational Sciences (NCATS), 2019).
The whole screen tested about 220,000 compounds, of which about 5,700 (2.6%) were called active. About 18% were inconclusive and are not listed. The call rests on the fitted dose curve; in most records, active means well fitted inhibition curve with a large enough effect; inconclusive means small, poorly fitted or top-dose-only effect; inactive means no such curve, though single readings can be large or run the other way. For the sample, actives were picked, then their nearest neighbours and some compounds at random.

What follows are molecules tested against Lysine-specific demethylase 5B (Homo sapiens) (UniProt Q9UGL1) (assay: Primary screen for KDM5B Histone Demethylases FDH-coupled qHTS). Details: FDH-coupled NADH fluorescence (FDH is formaldehyde dehydrogenase); series mostly up to 57.7 µM; activity change, negative = inhibition: at the top concentration.
Method in brief: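 KDM5BΔAP (200 nM final) in 50 mM HEPES pH 7.5, 0.01% Tween-20 was preincubated 10 min at RT with compound over a concentration range. Substrate mix (H3K4me3 12.5 µM, α-KG 25 µM, Fe²⁺, ascorbate, NAD⁺, FDH) was added, and NADH fluorescence change over 30 min gave dose-response curves.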
Further: nearly all actives have a fitted effect of over 70% in size.
Potency means the concentration at half of the fitted maximal effect.
Wherever activity change, negative = inhibition is given: 0% is about no effect.

Lysine-specific demethylase 5B (Homo sapiens), sequence (Q9UGL1 whole entry, looked up): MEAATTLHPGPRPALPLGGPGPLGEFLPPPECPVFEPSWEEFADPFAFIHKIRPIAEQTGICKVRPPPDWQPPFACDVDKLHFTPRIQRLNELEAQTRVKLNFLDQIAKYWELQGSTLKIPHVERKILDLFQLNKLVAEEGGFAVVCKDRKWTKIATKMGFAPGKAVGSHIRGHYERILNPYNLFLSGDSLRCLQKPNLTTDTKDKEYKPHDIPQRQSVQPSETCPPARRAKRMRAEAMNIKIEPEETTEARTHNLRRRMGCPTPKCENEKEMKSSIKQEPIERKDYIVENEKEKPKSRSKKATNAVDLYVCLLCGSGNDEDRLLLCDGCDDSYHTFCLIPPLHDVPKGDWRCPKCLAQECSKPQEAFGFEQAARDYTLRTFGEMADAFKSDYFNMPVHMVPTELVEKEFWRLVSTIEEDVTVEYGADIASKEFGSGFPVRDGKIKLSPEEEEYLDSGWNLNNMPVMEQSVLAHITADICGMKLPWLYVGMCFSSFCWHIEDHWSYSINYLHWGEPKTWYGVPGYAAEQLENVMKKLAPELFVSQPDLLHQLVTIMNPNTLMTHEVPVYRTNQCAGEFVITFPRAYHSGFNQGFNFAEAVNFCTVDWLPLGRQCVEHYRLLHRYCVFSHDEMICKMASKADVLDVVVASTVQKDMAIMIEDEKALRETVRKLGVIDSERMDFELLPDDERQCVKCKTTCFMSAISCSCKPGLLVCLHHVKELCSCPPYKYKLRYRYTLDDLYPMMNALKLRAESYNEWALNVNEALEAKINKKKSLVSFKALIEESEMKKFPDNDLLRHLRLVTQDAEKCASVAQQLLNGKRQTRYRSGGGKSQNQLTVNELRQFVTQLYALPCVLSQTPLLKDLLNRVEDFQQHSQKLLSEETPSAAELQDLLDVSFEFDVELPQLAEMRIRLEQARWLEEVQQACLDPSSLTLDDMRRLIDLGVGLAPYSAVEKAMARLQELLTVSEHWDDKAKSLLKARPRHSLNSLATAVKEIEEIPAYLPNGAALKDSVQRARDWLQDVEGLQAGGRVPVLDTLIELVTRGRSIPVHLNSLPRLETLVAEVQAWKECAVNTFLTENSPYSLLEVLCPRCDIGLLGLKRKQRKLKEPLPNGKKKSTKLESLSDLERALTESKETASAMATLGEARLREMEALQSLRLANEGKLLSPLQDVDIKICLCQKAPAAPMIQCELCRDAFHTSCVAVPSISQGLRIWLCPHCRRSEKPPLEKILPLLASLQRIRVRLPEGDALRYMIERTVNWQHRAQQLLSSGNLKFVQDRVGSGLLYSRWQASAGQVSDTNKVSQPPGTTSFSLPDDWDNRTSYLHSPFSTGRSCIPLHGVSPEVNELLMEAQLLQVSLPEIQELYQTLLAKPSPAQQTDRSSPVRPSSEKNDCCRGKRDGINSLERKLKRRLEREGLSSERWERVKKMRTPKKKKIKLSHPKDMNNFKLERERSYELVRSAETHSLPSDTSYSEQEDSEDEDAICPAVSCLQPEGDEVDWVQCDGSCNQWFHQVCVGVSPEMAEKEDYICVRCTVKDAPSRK

SMILES | activity change, negative = inhibition | Potency
O=C(/C=C/c1ccc(F)cc1)NNC(=O)c1ccc(NC(=O)C2CCCCC2)cc1 | 22.8% (inactive) | 
CC1CCC(NC(=O)CCCc2ccccc2)CC1 (centres undefined) | -6.51% (inactive) | 
NC(=O)c1cccc(C(=O)N2CCC(c3nc4ccccc4o3)CC2)c1 | -18.1% (inactive) | 
CC(C)(C)c1ccc(C(=O)Nc2nc3c(s2)C[C@@H]2[C@](C)(CO)[C@H](O)CC[C@@]2(C)[C@@H]3CC(=O)NCc2cccs2)cc1 |  | 14.1 µM (active)
Cc1noc(C)c1-c1cc(-c2cncnc2)cn2cncc12 | -16.6% [at 115 µM] (inactive) | 
COc1cccc(CNC(=O)N2CCN(Cc3ccc(Br)s3)CC2)c1 | 1.67% (inactive) | 
Cc1ccccc1NC(=S)NNC=O | 26.2% (inactive) | 
c1cc(N2CCOCC2)ccc1-c1cc(-c2cn[nH]c2)c2cncn2c1 |  | 28.2 µM (active)
O=C1NC(C(=O)NCc2ccccn2)Cn2cccc21 (centres undefined) | -25.1% (inactive) | 
Cc1cccc(C(C(=O)N2CCN(S(=O)(=O)N(C)C)CC2)N(C)C)c1 (centres undefined) | -7.54% (inactive) | 
Cc1cc(N2CCC(NC(=O)c3ccc(N(C)C)cc3)C2=O)ccc1F (centres undefined) | 14% (inactive) | 
CCC(C)NC(=O)c1sccc1-c1ccccc1 (centres undefined) | -1.07% (inactive) | 
Cc1nn(-c2nc3c(c(=O)n(CCN4CCCCC4)c(=O)n3C)n2C)c(C)c1C | 15.4% (inactive) | 
COCCN1Cc2nc(NCc3ccccc3)ccc2OCC1=O |  | 35.5 µM (active)
Cc1[nH]c2ccccc2c1C=O | 3.68% (inactive) | 
Cn1c(CCN2CCCCC2)nc2cc(NC(=O)c3ccccc3Cl)ccc21 | 3.92% (inactive) | 
CC(C)=CC(=O)N1C[C@@H](NC(=O)Nc2ccc(F)cc2F)C[C@H]1C(=O)N[C@H](Cc1ccccc1)C(N)=O | -12.3% (inactive) | 
Cn1ccc(Nc2cc3c(cn2)CN(CCc2ccccc2)CCN3)n1 | -22.9% [at 86.2 µM] (inactive) | 
CC(C)C(Nc1ccc([N+](=O)[O-])cn1)c1ccc(Cl)cc1 (centres undefined) | -3.31% (inactive) | 
O=C1CO[C@H](c2ccc(NS(=O)(=O)c3cccc(F)c3)cc2)[C@@H](CO)N1Cc1ccncc1 | 15.3% (inactive) | 
COc1cccc(-c2ncc3c(n2)OCCN(Cc2ccc(F)cc2F)C3=O)c1OC | -12.7% [at 86.2 µM] (inactive) | 
C=CCNC(=O)C1N(C(C)C)C(=O)C12CCCCC2 (centres undefined) | -10.2% (inactive) | 
COc1ccccc1C(=O)N1CCCN(c2nnc3ccccn23)CC1 |  | 31.6 µM (active)
NC(=O)c1ccc(CN(Cc2cccs2)C2CC2)cc1 | -16.1% (inactive) | 
C=CCn1c(COc2cc(C)c(Cl)c(C)c2)n[nH]c1=S | -9.76% (inactive) | 
Cc1cnc(CC2CCN(C(=O)c3cccc4[nH]ccc34)CC2)n1CC1CC1 |  | 22.4 µM (active)

SMILES | activity change, negative = inhibition | Potency
COc1cccc(CNC(=O)Cn2c(N(C)Cc3ccccc3)nc(C)cc2=O)c1OC | -11.1% (inactive) | 
Cc1ccc(CN2CCOc3cc([S+](=O)([O-])N(C)C)ccc3C2)c(F)c1 | -17.1% [at 86.2 µM] (inactive) | 
O=C(c1cc(-c2ccc(Cl)s2)nc2ccccc12)N1CCOCC1 | -666% (inactive) | 
Cc1nn2c(c1-c1ccccc1-c1ccccc1)N(C(=O)CN1CCOCC1)CCC2 | -14.2% [at 86.2 µM] (inactive) | 
O=C(c1nc(-c2ccsc2)c2cnccn12)N1CCCC1 |  | 35.5 µM (active)
COc1ccc(S(=O)(=O)N2CCC(C)CC2)c2cccnc12 | 12.9% (inactive) | 
CC(=O)N1CC(CO)C2(CCN(C(=O)c3ccccc3Cl)CC2)C1 (centres undefined) | -9.24% (inactive) | 
CN1C[C@@H](NC(=O)c2ccccc2)C[C@H]1c1nc(-c2ccccc2)no1 | -15.2% [at 86.2 µM] (inactive) | 
COc1cccc(OCCN(C)Cc2cn(-c3ccccc3)nn2)c1 | 5.71% (inactive) | 
COc1cccc(CNC(=O)N2CCCC3(C2)Nc2cccnc2NC3=NC2CCCC2)c1 (centres undefined) |  | 28.2 µM (active)
O=C(NC1CCN(Cc2ccc(F)c(F)c2)CC1)c1ccc2nccn2c1 |  | 28.2 µM (active)
CCOc1cc(CNc2nn[nH]n2)ccc1OCc1ccccc1Cl | 27.2% (inactive) | 
Cc1nn2c(c1-c1ccccc1Oc1ccccc1)N(C(=O)C(C)C)CCC2 | -13.8% [at 86.2 µM] (inactive) | 
O=C(O)CNS(=O)(=O)c1cccc(F)c1 | -20.7% (inactive) | 
Cc1ccc(C2=NC3(CCN(C(=O)c4ccc(C#N)cc4)CC3)ON2)cc1 | -5.83% (inactive) | 
Cc1csc2nc(COc3ccc(NC(=O)C4CCCCC4)cc3)cc(=O)n12 | -1% (inactive) | 
O=C(NC1CCN(c2cc(C(F)(F)F)ncn2)CC1)c1ccc(F)cc1 | 9.96% (inactive) | 
COc1ccc(Nc2cc(C(=O)N3CCOCC3)c3ccccc3n2)cc1 | -11.2% (inactive) | 
Cc1cc(C)c(-c2cc(C(=O)Nc3ccccc3C(F)(F)F)[nH]n2)c(O)c1 | -15.4% (inactive) | 
CC(=O)Nc1ccc(S(=O)(=O)Nc2c(NC3CCCC3)c3ccccc3oc2=O)cc1 | 13.6% (inactive) | 
O=[N+]([O-])c1cccc2nc(/C=C/c3ccc(C(F)(F)F)cc3)ccc12 | -0.0445% (inactive) | 
O=Cc1cccc(-c2cc(F)cc(F)c2)c1 | 16.8% [at 230 µM] (inactive) | 
COc1ccc(C(=O)OCC(=O)NCCCc2ccccc2)cc1OC | 31.7% (inactive) | 
COc1ncccc1-c1cnc2[nH]cc(CC(=O)N(C)Cc3ccccc3)c2c1 |  | 28.2 µM (active)
Cc1ccc(CNC(=O)Cc2cn(C)c3ccccc23)cc1 | 31% (inactive) | 
COc1ccc(-c2csc3c2NC(=O)CC3c2ccc(OCC(N)=O)c(OC)c2)cc1 (centres undefined) | 15.1% (inactive) | 

SMILES | activity change, negative = inhibition | Potency
Cc1occc1-c1nnc(SCC(=O)c2cc(C)n(C3CC3)c2C)n1C | 3.26% (inactive) | 
COc1ccc2c(c1)OCC(C(=O)N1CCCN(c3ncccn3)CC1)C2 (centres undefined) |  | 25.1 µM (active)
CN(C)C(=O)c1nc(-c2ccc(Cl)cc2Cl)c2cnccn12 |  | 100 µM (active)
Cn1c(=O)[nH]c(=O)c2c1nc(N1CCC(Cc3ccccc3)CC1)n2CCCc1ccccc1 | 10.3% (inactive) | 
COc1ccc(-c2cc(C(=O)N3CCN(CC(=O)N4CCOCC4)CC3)c3ccccc3n2)cc1 | -999% (inactive) | 
N#Cc1cccc(C2CCN(C(=O)C3CCN(C(=O)C4CC4)CC3)CC2)c1 | -1.85% (inactive) | 
Cc1ccc(-c2nc(C(=O)N(C)Cc3ccccc3)no2)cc1 | -21.9% (inactive) | 
CCOC(=O)N1CCN(Cc2cc(=O)oc3c(C)c(C)cc(C)c23)CC1 | 7.55% (inactive) | 
Cc1ccccc1CN1C(=O)c2ccccc2Sc2ccc(C(=O)NCCCN3CCOCC3)cc21 | -1.46% (inactive) | 
COc1ccc(N2CCN(C3CCCN(CC(=O)N(C)C(C)C)C3)CC2)cc1 (centres undefined) | -16.9% (inactive) | 
CCc1nc2nc3c(cn2n1)C(=O)CC(c1ccc(Cl)cc1)C3 (centres undefined) | -0.51% (inactive) | 
CCOC(=O)C1CCN(CC(O)c2cccc(C(F)(F)F)c2)CC1 (centres undefined) | 9.21% (inactive) | 
CCC(Sc1nc2ncccc2[nH]1)C(=O)Nc1ccc(C)c(Cl)c1 (centres undefined) | 0.346% (inactive) | 
CN(Cc1nccn1C)C(=O)c1cc(CN2CCC(Cc3ccccc3)CC2)on1 | -7.68% (inactive) | 
CC(NC(=O)c1ccco1)c1ccc(-c2ccccc2)cc1 (centres undefined) | 13.8% (inactive) | 
CC1(C)Cc2c(sc3c2c(=O)n(CCO)c(=O)n3CCc2ccccc2)CO1 | 5.34% (inactive) | 
Cc1nn(CC(=O)NC(C)(C)C)c(C)c1S(=O)(=O)N1CCCC(C(=O)N2CCC(C)CC2)C1 (centres undefined) | 16.9% (inactive) | 
O=C(Nc1cccnc1)c1ccc2c(c1)OCCN(c1ccccc1)C2 | -25.6% [at 86.2 µM] (inactive) | 
CCCn1nc(C(=O)OCC(=O)N2CCc3ccccc32)c2ccccc2c1=O | 24.1% (inactive) | 
Cc1cccc(OCc2nn3c(CN4CCOCC4)nnc3s2)c1 |  | inactive
N#Cc1c(N)n[nH]c1CCCNc1nc(-c2ccncc2)nc2ccccc12 | -4.51% (inactive) | 
Oc1ccc(-c2nc(-c3ccccc3F)cs2)cc1 | -17.7% (inactive) | 
CNC(=O)[C@@H]1CN(C(=O)Cc2cccnc2)C[C@H]1COC | -8.75% (inactive) | 
Cc1nccnc1N1CCC(c2nnc(CN3CCCC3)n2C)CC1 | 9.79% (inactive) | 
COc1ccc(-c2ocnc2C(=O)Nc2cccc(Cl)c2)cc1 | 10.2% (inactive) | 
c1coc(-c2ccnc3nc(C4CC4)nn23)c1 |  | 28.2 µM (active)

SMILES | activity change, negative = inhibition | Potency
CC(C)c1ccc(C(=O)OC2CCOC2=O)cc1 (centres undefined) | 17.3% (inactive) | 
COc1ccc(OC)c(NC(=O)c2cc3n(n2)CC(c2ccc(Cl)cc2)OC3)c1 (centres undefined) |  | 25.1 µM (active)
COc1ccc(-c2nc(C3CC(=O)N(c4ccc(F)c(Cl)c4)C3)no2)cc1OC (centres undefined) |  | 31.6 µM (active)
CCc1cccc(CC)c1NC(=O)C(C)Sc1ccc(C)cc1 (centres undefined) | 12.7% (inactive) | 
Cc1cccc(-c2nc3cnccn3c2NCCC(=O)N2CCCCCC2)c1 |  | 28.2 µM (active)
O=C(Nc1c(F)cccc1F)c1cc(-c2ccccn2)nc2ccccc12 | -7.6% (inactive) | 
O=C(NCC1Cn2cccc2C(=O)N1Cc1ccccc1)c1ccco1 (centres undefined) | 11.7% (inactive) | 
Cn1c(=O)c2c(nc(NCc3cccs3)n2Cc2ccc(F)cc2)n(C)c1=O | 12.8% (inactive) | 
O=C(CCOc1ccc(Cl)cc1)N1CCC(c2nnc3n2CCC3)CC1 | -10.3% (inactive) | 
O=C1CN(Cc2cc3cc4c(cc3[nH]c2=O)OCO4)CCCN1 |  | 20 µM (active)
COc1cccc(NC(=O)O[C@@H]2CO[C@H]3[C@@H]2OC[C@@H]3Nc2nccc(-c3cccs3)n2)c1 |  | 15.8 µM (active)
COc1ccccc1C(=O)N1CCC2(C1)C(=NC1CCCC1)NC(=O)N2c1cccnc1 (centres undefined) | 9.75% [at 115 µM] (inactive) | 
COCCOc1ccnc(-c2noc([C@@H]3CCCN3Cc3ccc(Cl)cc3)n2)c1 | -11.4% [at 86.2 µM] (inactive) | 
COc1ccc(-c2ccc3nnc(CNC(=O)C(C)Oc4ccc(Cl)cc4)n3n2)cc1 (centres undefined) |  | 28.2 µM (active)
Cc1ccc(CNC(=O)c2cccc3cccnc23)cc1 | -7.49% (inactive) | 
CCOCC(=O)Nc1nn(-c2cccc(F)c2)c2cccc(N3CCOC3=O)c12 |  | 28.2 µM (active)
CCCOCCCNC(=O)c1c(C)noc1-c1ccccc1Cl | 6.54% (inactive) | 
COc1cc(CNC(=O)Cc2ccc(OC)c(OC)c2)ccn1 | 14.5% (inactive) | 
CCc1cc(=O)oc2c(C)c(OCC(=O)NCCN3CCOCC3)ccc12 | 101% (inactive) | 
Cc1nn2c(c1-c1ccccc1C(C)C)N(C(=O)c1cccc(C#N)c1)CCC2 | 15.3% [at 86.2 µM] (inactive) | 
COc1ccc(C(=O)Nc2oc3ccc(Cl)cc3c(=O)c2-c2cc(OC)c(OC)c(OC)c2)cc1 | 0.542% (inactive) | 
Cc1cc(C)n(CC(=O)N2CC[C@@H]3CN(S(C)(=O)=O)[C@@H]3C2)n1 | -16.1% (inactive) | 
COc1ccc(N2C(=O)C(C)CS2(=O)=O)cc1S(=O)(=O)Nc1ccc(N2CCCC2)cc1 (centres undefined) | -5.29% (inactive) | 
CC(Sc1nc(N)cc(N)n1)C(=O)c1ccc(Cl)cc1 (centres undefined) | 8.79% (inactive) | 
Cc1cn2nc(C(=O)Nc3cccc(F)c3)cc2c(N(C)Cc2ccccc2)n1 | -6350% (inactive) | 
CC1CCCC(NC(=O)c2ccccc2)C1C (centres undefined) | 18.6% (inactive) | 
